# Screening results as filed in PubChem BioAssay.
# Hits are enriched below; roughly 2.1% of the tested compounds scored in any of these assays.
# NSD2 inh – inhibitors of human histone methyltransferase NSD2; O96028; NSD2 peptide methylation, AlphaScreen, 120 min; inhibition, % at 12.5 µM; 0.54% of 310,000 active; AID 743445; in the data active means inhibition above about 50%
# Target sequence (O96028 whole entry, looked up): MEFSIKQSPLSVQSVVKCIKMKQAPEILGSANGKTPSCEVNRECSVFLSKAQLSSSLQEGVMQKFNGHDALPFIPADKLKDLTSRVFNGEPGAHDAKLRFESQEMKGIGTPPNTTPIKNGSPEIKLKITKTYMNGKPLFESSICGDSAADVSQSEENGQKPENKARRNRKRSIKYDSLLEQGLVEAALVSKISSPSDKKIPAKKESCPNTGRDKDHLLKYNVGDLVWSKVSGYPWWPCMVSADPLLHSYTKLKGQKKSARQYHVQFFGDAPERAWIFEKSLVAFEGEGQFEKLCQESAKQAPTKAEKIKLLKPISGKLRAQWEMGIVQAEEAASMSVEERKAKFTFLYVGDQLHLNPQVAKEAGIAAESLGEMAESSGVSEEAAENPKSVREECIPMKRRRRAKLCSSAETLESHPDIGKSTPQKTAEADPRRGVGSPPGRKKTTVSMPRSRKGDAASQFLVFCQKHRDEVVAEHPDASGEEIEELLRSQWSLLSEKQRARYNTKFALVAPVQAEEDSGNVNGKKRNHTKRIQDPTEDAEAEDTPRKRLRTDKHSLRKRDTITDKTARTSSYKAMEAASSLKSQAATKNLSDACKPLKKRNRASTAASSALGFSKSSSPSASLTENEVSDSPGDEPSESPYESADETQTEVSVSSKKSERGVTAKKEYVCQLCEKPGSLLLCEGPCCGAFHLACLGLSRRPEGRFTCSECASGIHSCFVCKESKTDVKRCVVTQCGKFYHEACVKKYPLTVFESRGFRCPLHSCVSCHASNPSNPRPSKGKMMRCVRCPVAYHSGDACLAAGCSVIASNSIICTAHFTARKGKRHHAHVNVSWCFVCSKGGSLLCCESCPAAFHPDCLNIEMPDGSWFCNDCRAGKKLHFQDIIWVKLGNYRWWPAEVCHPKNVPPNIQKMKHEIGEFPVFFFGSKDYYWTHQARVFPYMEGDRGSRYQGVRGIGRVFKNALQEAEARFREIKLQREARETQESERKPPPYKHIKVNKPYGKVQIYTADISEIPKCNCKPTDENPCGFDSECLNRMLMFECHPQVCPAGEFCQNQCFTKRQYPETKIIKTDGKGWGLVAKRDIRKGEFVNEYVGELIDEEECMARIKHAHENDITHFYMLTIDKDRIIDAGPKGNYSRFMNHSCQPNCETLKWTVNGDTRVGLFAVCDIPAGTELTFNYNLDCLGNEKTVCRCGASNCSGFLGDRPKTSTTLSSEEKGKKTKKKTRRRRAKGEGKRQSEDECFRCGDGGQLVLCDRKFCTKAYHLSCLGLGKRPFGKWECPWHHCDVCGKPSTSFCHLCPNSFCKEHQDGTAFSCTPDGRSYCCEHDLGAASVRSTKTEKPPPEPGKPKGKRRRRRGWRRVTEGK
# CASP6 VEID inh – blocks human caspase-6 cleavage activity | P55212 | purified caspase-6, Z-VEID-R110 cleavage fluorescence | inhibition, % at 12.5 µM | 0.53% of 350,000 active | AID 686996;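 active means mean inhibition across replicates at least about 35%, with every replicate also reaching that limit, limit read from the data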;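 further: 0% = median of neutral control wells and 100% = no fluorescence left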
# ARNT-TACC3 inh – ARNT/TACC3 interaction disruption | Q9Y6A5 | AlphaScreen His-ARNT PAS-B/GST-TACC3 binding, luminescence; TACC3 fragment carries E629A point mutation | inhibition, % at 9.99 µM | 0.66% of 390,000 active;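 active means mean inhibition of replicates at least 50% and at least half of replicates each reaching 50%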;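 further: 0% = complete ARNT plus TACC3 wells and 100% = ARNT alone without TACC3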
# SIRT5 block – blocks human SIRT5 desuccinylation of peptide; Q9NXA8; Purified SirT5, succinyl-peptide AMC, trypsin-coupled fluorescence; inhibition, % at 15 µM; 1.1% of 330,000 active; in the data active means inhibition above about 15%
# PfHsp90 yeast 2 – growth inhibition of yeast expressing Plasmodium Hsp90; S. cerevisiae expressing PfHsp90, BacTiter-Glo ATP, 48 h; yeast lacking PDR1 and PDR3 efflux regulators; inhibition, % at 9.4 µM; 0.32% of 310,000 active;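 active means every replicate shows inhibition above about 80%, whatever the replicate mean, limit read from the data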;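 further: 0% = DMSO neutral controls and 100% = 20 µM radicicol positive controls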
# An asterisk follows results filed as active; u = inconclusive; x = no result given.
SMILES,NSD2 inh,CASP6 VEID inh,ARNT-TACC3 inh,SIRT5 block,PfHsp90 yeast 2
CO[C@H]1CN(C)C(=O)c2ccc(NS(=O)(=O)c3ccccc3)cc2OC[C@H](C)N(C(=O)NC(C)C)C[C@H]1C,x,0,3,-3,x
CN1CCN(C(=O)C[C@H]2C=C[C@@H](NC(=O)c3ccc4c(c3)OCO4)[C@@H](CO)O2)CC1,x,0,x,-3,x
C[C@@H]1CCCCO[C@@H](CN(C)Cc2ccc(C(=O)O)cc2)[C@@H](C)CN([C@H](C)CO)C(=O)c2cc(NC(=O)Nc3ccccc3)ccc2O1,x,0,x,0,x
O=C(CCCn1cnc([N+](=O)[O-])n1)Nc1cc(Cl)ccc1O,-1,x,-5,-2,-17
Nn1cnnc1N/N=C/c1cc(Br)cc(Br)c1O,x,x,49*,x,-50
Cc1onc(-c2ccccc2)c1C(=O)NC(=S)NNC(=O)c1ccc(O)cc1O,-3,x,95*,x,-9
COc1cc(/C=C/C(=O)O)cc(S(=O)(=O)Nc2cc(Cl)c(Cl)cc2Cl)c1OC,1,0,x,17*,15
C[C@@H]1CN([C@H](C)CO)C(=O)c2cc(NS(=O)(=O)c3ccc(F)cc3)ccc2O[C@@H]1CN(C)Cc1ccc(-c2ccccc2)cc1,x,3,11,16*,x
CCCNC(=O)N1CC2(C1)[C@H](c1ccccc1)[C@H](CO)N2C(=O)C1CC1,x,1,x,24*,x
CCN(CC)S(=O)(=O)c1cc(OC)ccc1N=Nc1ccc(O)c2ncccc12,4,4,48*,-1,u
COc1ccc(N2CCN(CC(=O)Nc3cccc(S(=O)(=O)N4CCOCC4)c3)CC2)cc1,1,4,-1,15*,x
Cc1ccccc1-c1ccc([C@@H]2[C@@H](CO)N3CCCCN(C(=O)Nc4ccc(F)cc4)C[C@@H]23)cc1,x,-5,-2,15*,x
C[C@H](CO)N1C[C@H](C)[C@@H](CN(C)C(=O)Nc2ccc(C(F)(F)F)cc2)Oc2ccc(NS(=O)(=O)c3ccc(F)cc3)cc2CC1=O,x,x,0,0,x
CCOc1ccc(S(=O)(=O)NCCC(=O)NCC2(N3CCCCC3)CCCCC2)cc1,0,50*,-7,-2,-1
COc1cc(C(=O)OCC(=O)Nc2nnc(-c3ccccc3)o2)cc(OC)c1OC,-5,1,47*,4,x
CC(C)NC(=O)Nc1ccc2c(c1)C(=O)N([C@@H](C)CO)C[C@H](C)[C@H](CN(C)C(=O)NC(C)C)OCCCC[C@@H](C)O2,x,-3,2,24*,x
Cc1noc(C)c1NC(=O)Nc1cccc2c1O[C@H](CN(C)S(=O)(=O)c1cccs1)[C@@H](C)CN([C@@H](C)CO)C2=O,x,x,-7,-6,x
Cc1cc(F)ccc1NC(=O)C1CSC2(C)CCC(=O)N12 (stereo unspecified),-1,0,2,18*,x
CCCCCCCCCCOC(=O)Cn1c(COc2ccc(Cl)cc2)[n+](C)c2ccccc21,7,-85,18,7,106*
Cn1c(CNc2ccc(Cl)cc2)nnc1SCC#N,-1,-1,2,1,2
C[C@H](CO)N1C[C@H](C)[C@@H](CN(C)Cc2ccc(Cl)c(Cl)c2)Oc2c(NC(=O)c3ccc(-c4nccs4)cc3)cccc2C1=O,x,1,13,19*,x
O=C(c1cccc(S(=O)(=O)N2CCCCCC2)c1)N1CCN(c2ccccc2F)CC1,-3,48*,23,0,6
O=C(N1CCOCC1)[C@@]1(Cc2ccccc2)N=C(c2ccc(OCCCO)cc2)O[C@H]1c1ccccc1,x,1,12,-22,x
CCCn1c(NCc2ccc3c(c2)OCO3)nc2ccccc21,2,1,0,0,14
O=C(CCS(=O)(=O)c1ccc(Br)cc1)NCCC1=CCCCC1,1,66*,-7,1,-29
SMILES,NSD2 inh,CASP6 VEID inh,ARNT-TACC3 inh,SIRT5 block,PfHsp90 yeast 2
COc1ccc(CN(C)C[C@@H]2Oc3ccc(NC(=O)NC4CCCCC4)cc3CC(=O)N([C@H](C)CO)C[C@@H]2C)cc1,x,-2,-5,15*,x
COc1ccc(CCNC(=O)c2cc(CC(C)C)on2)cc1OC,x,0,x,15*,4
O=C(Cc1ccc(Cl)cc1Cl)Nc1cccc(S(=O)(=O)Nc2ccccc2F)c1,2,1,0,30*,12
O=C(NC1CCCCCCC1)c1c(O)c2ccccc2[nH]c1=O,-2,x,-1,x,-1
CCCC(C)C(=O)Nc1nc(C)c(-c2csc(Nc3ccccc3OC)n2)s1 (stereo unspecified),x,-3,-2,-3,-42
COc1ccc(S(=O)(=O)N(C)C[C@H]2Oc3ccc(NC(=O)Cn4cnnn4)cc3C(=O)N([C@@H](C)CO)C[C@@H]2C)cc1,x,2,-7,8,x
CCCN(C)C[C@H]1Oc2cc(C#Cc3cccc(F)c3)ccc2S(=O)(=O)N([C@H](C)CO)C[C@@H]1C,x,-1,-5,0,x
Cc1ccc(Nc2c([N+](=O)[O-])ccc3nonc23)c(C)c1,1,-3,-1,-2,9
O=C(C[C@@H]1C[C@H]2c3cc(NC(=O)CC4CC4)ccc3O[C@H]2[C@@H](CO)O1)NCCc1ccccc1,x,0,-5,-8,x
C[C@@H]1CN([C@H](C)CO)S(=O)(=O)c2ccc(C3=CCCCC3)cc2O[C@H]1CN(C)Cc1cccc(C(=O)O)c1,x,-2,41,5,x
CCOc1ccc(N/C=C/C(=O)c2ccc(OC)c(OC)c2)cc1,0,-2,-1,4,-2
CC(C)(C)N(Cc1ccccc1)C(=O)COC(=O)c1ccc([N+](=O)[O-])o1,15,45*,x,-2,-26
O=C(COc1ccccc1)NNc1c2ccccc2nc2ccccc12,1,x,-6,x,14
CC=Cc1ccc2n(c1=O)C[C@@H]1[C@@H](CO)[C@H](C(=O)NCCC)[C@H]2N1CC1CCCC1 (mixture of isomers),x,-2,-3,-1,x
CCC(=O)N1[C@@H](CO)[C@@H](c2ccccc2)C12CN(C(=O)c1ccc(F)cc1)C2,x,-2,x,0,x
C=CCn1c(O)c(C2=c3ccccc3=NC2=O)c2ccccc21,15,-1,-18,0,110*
CC(C)n1cnc2c(NCc3ccccc3)cc(N[C@H](C)CO)cc21,x,x,34*,x,-9
Cc1nc2ccc(NC(=O)CS(=O)(=O)c3ccc(F)cc3)cc2s1,0,-1,-2,-1,x
CCOc1ccc(NC(=S)N(Cc2ccc(N(C)C)cc2)Cc2ccco2)cc1,6,1,17*,-3,-3
O=C(CSc1nc2ccccc2c(=O)[nH]1)Nc1ccc([N+](=O)[O-])cc1,0,1,-5,3,-4
